High-throughput results deposited in PubChem by National Center for Advancing Translational Sciences (NCATS).
PLK1 PBD block – PLK1 (human) polo-box domain binding inhibition; P53350; Plk1 PBD binding of FITC phosphopeptide, fluorescence polarization; Potency, µM, most hits filed as inhibitors; 360,000 compounds, 2.8% hits; AID 720504; also: series mostly up to about 57 µM; nearly all actives have a fitted effect of over 65% in size
Target sequence (P53350 whole entry, looked up, the tested form may be a part): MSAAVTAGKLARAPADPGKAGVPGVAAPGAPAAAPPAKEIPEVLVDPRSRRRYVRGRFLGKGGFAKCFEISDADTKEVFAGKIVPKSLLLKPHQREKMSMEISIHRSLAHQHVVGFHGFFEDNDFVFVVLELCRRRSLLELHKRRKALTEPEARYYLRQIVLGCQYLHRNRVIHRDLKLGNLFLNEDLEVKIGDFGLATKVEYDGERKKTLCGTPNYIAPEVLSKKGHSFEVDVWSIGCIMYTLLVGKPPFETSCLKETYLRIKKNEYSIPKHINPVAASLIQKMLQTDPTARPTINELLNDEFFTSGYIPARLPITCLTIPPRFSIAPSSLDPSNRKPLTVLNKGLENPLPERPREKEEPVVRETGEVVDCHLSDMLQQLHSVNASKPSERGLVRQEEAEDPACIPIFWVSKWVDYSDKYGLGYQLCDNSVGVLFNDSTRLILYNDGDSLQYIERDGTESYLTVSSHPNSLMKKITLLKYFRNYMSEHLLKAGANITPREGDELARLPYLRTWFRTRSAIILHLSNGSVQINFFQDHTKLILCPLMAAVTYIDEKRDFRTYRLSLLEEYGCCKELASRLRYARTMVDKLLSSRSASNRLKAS
ALOX12 inh – blocks human arachidonate 12S-lipoxygenase; purified 12hLO, xylenol orange hydroperoxide absorbance; Potency, µM (doses to about 108 µM), most hits filed as inhibitors; 580,000 compounds, 1.1% hits; AID 1671190
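Purified human 12hLO (150 nM final) in 25 mM Hepes, 0.01% Triton X-100, pH 7.0 was preincubated 15 min at room temperature with compound. Then 40 uM arachidonic acid was added, 30 min. Hydroperoxide was read by Fe-XO absorbance ratio 573/405 nm.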
VDR inhibitor – inhibitors of human vitamin D receptor; P11473; VDR-SRC2-3 peptide fluorescence polarization, 2 h; Potency, µM, actives largely listed as inhibitors; 400,000 compounds, 0.93% hits; AID 504847
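Compounds are added to VDR with labelled SRC2-3 coactivator peptide and held 2 h at room temperature. Inhibition of the VDR–peptide interaction is then read as a change in fluorescence polarization.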
Sfp inh – blocks B. subtilis Sfp PPTase activity. Biochemical Sfp PPTase activity, qHTS. Potency, µM, usual class: inhibitors. 310,000 compounds, 3.5% hits;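 also: the enzyme is Sfp with the accession as filed and its product quenches rhodamine fluorescence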
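After 15 min at room temperature with compound, 15 nM Sfp received 5 uM rhodamine-CoA plus 12.5 uM BHQ-2-ybbR (50 mM Hepes pH 7.6, 10 mM MgCl2). Rate came from the fluorescence difference over 30 min, ex 525/em 598 nm.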
Of the large screens only hits and unclear results are named; the others gave an inactive call; ! = not active in a repeat. Compounds with a hit are over-represented: about 4.2% of the library has one in this group of screens. Calls follow the shape of the dose curve; as a rule, active = well fitted curve in the direction sought with a large enough effect; inconclusive = small, poorly fitted or top-dose-only effect, or another doubt; inactive = no such curve, though single readings can be large; an effect the other way counts as inactive or inconclusive.

Cc1nc(C(=O)N2C[C@@H](COc3ccccc3)[C@H](C(N)=O)C2)co1	none (no result: PLK1 PBD block, VDR inhibitor, Sfp inh)
COc1cc(/C=C(\CC(=O)O)c2nc3ccccc3s2)cc(OC)c1O	ALOX12 inh 35.5µM, Sfp inh 35.5µM
Cc1ccc(C)c(Cn2cnc3ccccc3c2=O)c1	none (no result: PLK1 PBD block, Sfp inh)
O=C(NCCc1ccc(Cl)cc1)c1cc(-c2ccncc2)nc2ccccc12	none
COc1ccc(/C(O)=C2/C(=O)C(=O)N(CCCN3CCOCC3)C2c2ccc(C)cc2)cc1 (stereo not given)	ALOX12 inh inconclusive
Cc1ccc(NC(=O)c2nc3ccccc3nc2N2CCOCC2)c(C)c1	none (no result: PLK1 PBD block, VDR inhibitor, Sfp inh)
O=C(Nc1ccc(S(=O)(=O)Nc2cnc3ccccc3n2)cc1)c1ccc(Cl)cc1Cl	ALOX12 inh inconclusive (no result: Sfp inh)
COc1ccc(Cl)cc1NC(=O)c1cc(-c2ccc3c(c2)OCO3)on1	none (no result: PLK1 PBD block, Sfp inh)
CCOC(=O)COn1c(=O)c[n+]([O-])c2ccccc21	Sfp inh inconclusive
CCn1c(SCC(=O)Nc2ccccc2Br)nnc1-c1cnccn1	PLK1 PBD block 21µM
CC1=NOC2(CCN([S+](=O)([O-])c3cccc(C(F)(F)F)c3)C2)C1 (stereo not given)	none (no result: PLK1 PBD block, VDR inhibitor, Sfp inh)
O=C(Nc1ccc2nc(-c3ccco3)c(-c3ccco3)nc2c1)N1CCN(c2ccccn2)CC1	PLK1 PBD block 5.3µM, ALOX12 inh inconclusive, VDR inhibitor 89µM, Sfp inh 20µM
Cc1ccc(S(=O)(=O)/N=C(/Sc2ccccc2C(=O)O)c2ccccc2)cc1	PLK1 PBD block 19µM, Sfp inh 79µM
CCN(CC)C(=O)c1sc(NC(=O)c2cc(-c3ccc(C)s3)nc3ccccc23)c(C(=O)OC)c1C	PLK1 PBD block 15µM, Sfp inh 12.6µM
COc1ccccc1C(c1nnnn1Cc1ccccc1)N1CCN(C2CCCC2)CC1 (stereo not given)	PLK1 PBD block 29.9µM, ALOX12 inh inconclusive
CCCCNC(=S)Nc1cccc2cnccc12	PLK1 PBD block inconclusive
COc1cc(/C=N/n2c(-c3ccccc3)n[nH]c2=S)ccc1O	ALOX12 inh inconclusive
CC(C)(C)c1csc(NC(=O)Cn2c(=O)oc3ccccc32)n1	PLK1 PBD block 27µM
COCC(C)NC(=S)N1CCN(c2ccccc2Cl)CC1 (stereo not given)	none
Cc1ccc(N2C(=O)CC(N3CCN(c4ccc(F)cc4)CC3)C2=O)c(C)c1 (stereo not given)	none
O=C(CCCSc1ccccc1)Nc1nc(-c2ccco2)c(-c2ccco2)s1	ALOX12 inh 16µM, Sfp inh 16µM
COc1ccc(C=CC(=O)c2cc(O)ccc2O)cc1	ALOX12 inh inconclusive, VDR inhibitor inconclusive (no result: Sfp inh)
Cc1ccc(NC(=O)c2cc3c(N4CCSCC4)nc(C)cn3n2)c(F)c1	none (no result: PLK1 PBD block, VDR inhibitor, Sfp inh)
O=C(C[n+]1cccc(NC(=O)c2ccccc2)c1)c1cccc([N+](=O)[O-])c1	none
Nc1nc(CSc2nc3ccccc3[nH]2)cs1	Sfp inh 44.7µM
Cc1cc([N+](=O)[O-])nn1CC(=O)Nc1nccs1	ALOX12 inh inconclusive
CCOc1ccc(N2CC(C(=O)NCc3cccc(C)c3)CC2=O)cc1 (stereo not given)	PLK1 PBD block 5.97µM
C=CCSc1ncc(C(=O)OCC)c(N)n1	none
CCOC(=O)/C=C(\C)Sc1cc(=O)oc2ccccc12	none
Cc1ccc(Cl)c(OCCCN(C)Cc2ccccc2)c1	ALOX12 inh inconclusive, Sfp inh 44.7µM
COc1ccc(C2CC(c3ccc(OC)c(OC)c3)=NN2S(C)(=O)=O)cc1 (stereo not given)	PLK1 PBD block 27µM, VDR inhibitor inconclusive
CC(C)/C(=N\NS(=O)(=O)c1ccc(Br)cc1)c1cccs1	PLK1 PBD block 24µM, ALOX12 inh inconclusive
CSc1ccc(CNC(=O)C(C)n2nc(C)c3c(C)n(-c4ccccc4)nc3c2=O)cc1 (stereo not given)	PLK1 PBD block 21µM
Cc1cc(C)n(-c2nc3c(c(=O)[nH]c(=O)n3C)n2CCc2ccccc2)n1	PLK1 PBD block 30µM
COc1ccc(CN(C)CC(=O)NC(C)c2ccccc2)cc1OC (stereo not given)	none
O=C1/C(=C\c2cccc(O)c2O)SC(=S)N1Cc1ccccc1	PLK1 PBD block 3µM, ALOX12 inh inconclusive, Sfp inh 40µM
C/C(=N\NC(=O)c1cccnc1)c1ccc(OC2OCCOC2Oc2ccc(/C(C)=N/NC(=O)c3cccnc3)cc2)cc1 (stereo not given)	PLK1 PBD block 30µM, VDR inhibitor 40µM
CC(C)Cn1c(C23CC4CC(CC(C4)C2)C3)n[nH]c1=S	ALOX12 inh 28µM, Sfp inh inconclusive
COC(=O)[C@@]1(C)[C@H]2C(=O)N(C)C(=O)[C@H]2[C@H]2CN=C(SCC(=O)c3ccccc3)N21	PLK1 PBD block 24µM, ALOX12 inh inconclusive, VDR inhibitor 32µM (no result: Sfp inh)
Cc1ccc(NC(=S)/N=C(\N)Nc2nc(C)c3cc(C)ccc3n2)c(C)c1	ALOX12 inh inconclusive, VDR inhibitor inconclusive
COc1ccc(CNC(=O)NS(=O)(=O)c2ccc(C)cc2)cc1	none
O=C(O)c1ccc(COc2ccccc2/C=C2/NC(=O)N(c3cccc(Cl)c3)C2=O)cc1	none
CCNc1nc(-c2ccc(NC(C)=O)cc2F)cs1	ALOX12 inh 7.1µM (no result: PLK1 PBD block, VDR inhibitor, Sfp inh)
Cc1nc(Oc2ccccc2)c2ccccc2n1	none
N#Cc1cc(Cl)ccc1OCc1ccccc1	none (no result: PLK1 PBD block, VDR inhibitor, Sfp inh)
CCc1cc(=O)oc2cc3occ(-c4ccc(OC)c(F)c4)c3cc12	Sfp inh 20µM
CC(=O)Nc1ccc(-c2csc(Nc3ccc(O)c(C(=O)O)c3)n2)cc1	ALOX12 inh 40µM (no result: PLK1 PBD block, VDR inhibitor, Sfp inh)
NC(CC(=O)NC(c1ccccc1)(c1ccccc1)c1ccccc1)C(=O)O (stereo not given)	Sfp inh inconclusive
CC1(C)C(c2cccs2)=[N+]([O-])C2(CCCCC/C2=N\NC(N)=O)N1O (stereo not given)	none
C/C(=N/Nc1ccc2ccccc2c1)c1ccccc1	ALOX12 inh 2µM (no result: PLK1 PBD block, VDR inhibitor, Sfp inh)
FC(F)(F)c1ccccc1/C=N/n1c(COc2ccccc2)n[nH]c1=S	PLK1 PBD block 30µM, ALOX12 inh inconclusive, Sfp inh 50µM
O=C(Cc1cccs1)NCc1cccnc1	none
CCc1ccccc1NC(=S)N1CCNC(=O)C1CC(=O)OC (stereo not given)	PLK1 PBD block 21.2µM
Cc1ccc(Cl)cc1N1CCN(C(=O)CSc2ccsc2[N+](=O)[O-])CC1	ALOX12 inh inconclusive
Cc1cc2cc(CN(Cc3nnnn3C3CCCCC3)CC3CCCO3)c(=O)[nH]c2cc1C (stereo not given)	Sfp inh 50.1µM
Cc1csc(NC(=O)CSc2nc3[nH]ncc3c(=O)[nH]2)n1	PLK1 PBD block 21µM, VDR inhibitor inconclusive
O=C1CC(c2ccc(Cl)cc2)Oc2ccc(Cl)cc21 (stereo not given)	VDR inhibitor inconclusive (no result: Sfp inh)
O=C(CCn1nnc2ccccc21)Nc1nnc(Cc2ccccc2)s1	Sfp inh 50.1µM
S=C(NCCc1ccccc1)N1CCN(Cc2ccccc2)CC1	ALOX12 inh inconclusive, Sfp inh inconclusive
O=[N+]([O-])c1cc(C(F)(F)F)ccc1Sc1ccc2ccccc2n1	PLK1 PBD block 29.9µM, ALOX12 inh inconclusive, Sfp inh inconclusive
CN(C)CCCN(C(=O)c1cc(-c2cccs2)nc2ccccc12)c1nc2ccc(F)cc2s1	ALOX12 inh inconclusive, Sfp inh 50µM
